Measurements published in article PMC9838217, “Structure of SALL4 zinc finger domain reveals link between AT-rich DNA binding and Okihiro syndrome”.
Changes are numbered by the printed parent chain.

Legend:
Test in all cases: HT-SELEX; high values mean tight binding
Conditions in all cases: protein: recombinant; vector His6-GST; dsDNA, one strand shown
[1] = molecular target: T1, SALL4 ZFC4 WT (HT-SELEX) (Mus musculus, UniProt Q8BX22 870-940)
T1 sequence: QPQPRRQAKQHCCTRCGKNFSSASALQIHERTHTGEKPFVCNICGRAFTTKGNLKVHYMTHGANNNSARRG
Outline: (§1)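 For each canonical k-mer, binding signal is the read fraction as fold change versus the initial random library. Data came from up to 6 triplicate cycles in which purified recombinant mouse SALL4 zinc finger cluster 4 (residues 870–940, 1 µg) was incubated 10 min at room temperature with library DNA (1.5 µg first cycle, 200 ng later) in 100 µl of 10 mM Tris–HCl pH 7.5, 50 mM NaCl, poly(dI-dC), DTT, followed by Ni2+ bead capture, PCR amplification, MiSeq sequencing and a 6-mer scan.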

[2] = molecular target: T2, SALL4 ZFC4 R900W (HT-SELEX) (Mus musculus, UniProt Q8BX22 870-940, R900W)
T2 sequence: T1 sequence with R31W
Outline: as §1

[3] = molecular target: T3, SALL4 ZFC4 G921D (HT-SELEX) (Mus musculus, UniProt Q8BX22 870-940, G921D)
T3 sequence: T1 sequence with G52D
Outline: as §1

TAGGCA
binding signal [1]: 0.578 ± 0.0216 fold-change vs cycle 0
binding signal [2]: 0.648 ± 0.0255 fold-change vs cycle 0
binding signal [3]: 0.751 ± 0.038 fold-change vs cycle 0

ACGGTC
binding signal [1]: 0.362 ± 0.0473 fold-change vs cycle 0
binding signal [2]: 0.432 ± 0.0371 fold-change vs cycle 0
binding signal [3]: 0.553 ± 0.067 fold-change vs cycle 0

ACCGAT
binding signal [1]: 0.687 ± 0.0287 fold-change vs cycle 0
binding signal [2]: 0.745 ± 0.0142 fold-change vs cycle 0
binding signal [3]: 0.862 ± 0.0275 fold-change vs cycle 0

GAGGTA
binding signal [1]: 0.857 ± 0.032 fold-change vs cycle 0
binding signal [2]: 0.988 ± 0.0197 fold-change vs cycle 0
binding signal [3]: 0.996 ± 0.0208 fold-change vs cycle 0

AAGTGA
binding signal [1]: 1.34 ± 0.0271 fold-change vs cycle 0
binding signal [2]: 1.52 ± 0.0501 fold-change vs cycle 0
binding signal [3]: 1.42 ± 0.0562 fold-change vs cycle 0

CCGTTA
binding signal [1]: 0.746 ± 0.0254 fold-change vs cycle 0
binding signal [2]: 0.832 ± 0.0409 fold-change vs cycle 0
binding signal [3]: 0.854 ± 0.0323 fold-change vs cycle 0

CCAGAC
binding signal [1]: 0.368 ± 0.0286 fold-change vs cycle 0
binding signal [2]: 0.471 ± 0.0141 fold-change vs cycle 0
binding signal [3]: 0.553 ± 0.0511 fold-change vs cycle 0

CTATGA
binding signal [1]: 1.49 ± 0.114 fold-change vs cycle 0
binding signal [2]: 1.43 ± 0.0544 fold-change vs cycle 0
binding signal [3]: 1.42 ± 0.104 fold-change vs cycle 0

CAACGA
binding signal [1]: 0.626 ± 0.036 fold-change vs cycle 0
binding signal [2]: 0.7439 ± 0.00396 fold-change vs cycle 0
binding signal [3]: 0.81 ± 0.0225 fold-change vs cycle 0

ATGCTC
binding signal [1]: 0.663 ± 0.0343 fold-change vs cycle 0
binding signal [2]: 0.754 ± 0.0376 fold-change vs cycle 0
binding signal [3]: 0.845 ± 0.0337 fold-change vs cycle 0

GGTAAA
binding signal [1]: 1.19 ± 0.0123 fold-change vs cycle 0
binding signal [2]: 1.3 ± 0.0352 fold-change vs cycle 0
binding signal [3]: 1.23 ± 0.0522 fold-change vs cycle 0

AGGATC
binding signal [1]: 0.876 ± 0.0353 fold-change vs cycle 0
binding signal [2]: 1.01 ± 0.0497 fold-change vs cycle 0
binding signal [3]: 1.07 ± 0.0215 fold-change vs cycle 0

AGCATG
binding signal [1]: 0.713 ± 0.0228 fold-change vs cycle 0
binding signal [2]: 0.806 ± 0.0264 fold-change vs cycle 0
binding signal [3]: 0.882 ± 0.0429 fold-change vs cycle 0

AGATCG
binding signal [1]: 0.674 ± 0.0467 fold-change vs cycle 0
binding signal [2]: 0.774 ± 0.0175 fold-change vs cycle 0
binding signal [3]: 0.926 ± 0.0361 fold-change vs cycle 0

AAAGAC
binding signal [1]: 1.11 ± 0.0498 fold-change vs cycle 0
binding signal [2]: 1.29 ± 0.0526 fold-change vs cycle 0
binding signal [3]: 1.26 ± 0.0352 fold-change vs cycle 0
